Read-outs that look alike come from different tables or passages of the source.

In one experiment the test system is MAPKAPK5. Particulars: concentration: 1 μM,replicates: in singlicate; n = 1.
For another experiment, the system named is MARK1. The note with it: concentration: 1 μM,replicates: in singlicate; n = 1.
Another experiment has as its system MARK2. Particulars: concentration: 1 μM,replicates: in singlicate; n = 1.
For the next experiment, the system named is MARK3. The note with it: concentration: 1 μM,replicates: in singlicate; n = 1.
For another experiment, the system named is MARK4. Particulars: concentration: 1 μM,replicates: in singlicate; n = 1.
The test system of a further experiment is MAST1. Particulars: concentration: 1 μM,replicates: in singlicate; n = 1.
A further experiment concerns T1, MEK1.
T1 construct: gene MAP2K1
Particulars: concentration: 1 μM,replicates: in singlicate; n = 1.

The next experiment concerns T2, MEK2.
T2 construct: gene MAP2K2
The note with it: concentration: 1 μM,replicates: in singlicate; n = 1.

The subject of a further experiment is T3, MEK3.
T3 construct: gene MAP2K3
The note with it: concentration: 1 μM,replicates: in singlicate; n = 1.

The subject of another experiment is T4, MEK4.
T4 construct: gene MAP2K4
The note with it: concentration: 1 μM,replicates: in singlicate; n = 1.

The test system of another experiment is T5, MEK5.
T5 construct: gene MAP2K5
The note with it: concentration: 1 μM,replicates: in singlicate; n = 1.

A further experiment concerns T6, MEK6.
T6 construct: gene MAP2K6
Particulars: concentration: 1 μM,replicates: in singlicate; n = 1.

Another experiment deals with MELK. The note with it: concentration: 1 μM,replicates: in singlicate; n = 1.
The subject of a further experiment is MERTK. The note with it: concentration: 1 μM,replicates: in singlicate; n = 1.
A further experiment has as its system MET. Particulars: n = 1.
The test system of the next experiment is T7, MINK.
T7 construct: gene MINK1
Particulars: concentration: 1 μM,replicates: in singlicate; n = 1.

The subject of another experiment is MKK7. Particulars: concentration: 1 μM,replicates: in singlicate; n = 1.
A further experiment relates to MKNK1. The note with it: concentration: 1 μM,replicates: in singlicate; n = 1.
A further experiment deals with MKNK2. The note with it: concentration: 1 μM,replicates: in singlicate; n = 1.
In the next experiment the test system is T8, MLCK.
T8 construct: gene MYLK3
The note with it: concentration: 1 μM,replicates: in singlicate; n = 1.

Where [1] appears, read: concentration: 1 μM,replicates: in singlicate.
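Also: KINOMEscan kinase panel screen.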

For `Cc1cccc(-c2nc(Nc3ccncc3)c3sccc3n2)n1` [GW869641], the “%Inh” value with MAPKAPK5 amounted to 9%; in the experiment with MARK1 it was 23%; with MARK2 it was 34%; with MARK3 it was 20%; in the experiment with MARK4, 30%; in the experiment on MAST1 it was 23%. Besides, the “%Inh” value with MEK1 was 25%; in the experiment on MEK2, 20%; in the experiment with MEK3, 32%; with MEK4, 35%; in the experiment with MEK5 it was 58%; with MEK6, 10%. For the same compound, the “%Inh” value in the experiment on MELK was determined as 36%; with MERTK it was 0%; in the experiment with MET (setting [1]) it was 28%; with MINK it was 77%; in the experiment on MKK7, 16%; in the experiment on MKNK1 it was 0%. Also, the “%Inh” value in the experiment with MKNK2 came to 0%; with MLCK, 10%.

For `NC(=O)c1ccc(-c2cc3ncnc(SCC(=O)O)c3s2)cc1`, the “%Inh” value in the experiment with MAPKAPK5 was found to be 0%; with MARK1 it was 0%; in the experiment with MARK2 it was 8%; in the experiment with MARK3 it was 0%; in the experiment on MARK4, 0%; in the experiment with MAST1 it was 0%. The “%Inh” value worked out at 0% with MEK1; 34% with MEK2; 9% in the experiment on MEK3; 0% in the experiment with MEK4; 38% in the experiment on MEK5; 0% in the experiment with MEK6. Further, the “%Inh” value in the experiment with MELK was found to be 0%; in the experiment on MERTK, 0%; in the experiment with MET (setting [1]) it was 0%; with MINK, 39%; in the experiment on MKK7, 0%; with MKNK1, 6%. The “%Inh” value is given as 28% with MKNK2 and 12% in the experiment on MLCK.

With `O=C(Nc1cccc(C(F)(F)F)c1)c1cccc(Oc2ccc3nccn3n2)c1`, the “%Inh” value in the experiment with MAPKAPK5 was 51%; in the experiment with MARK1, 0%; in the experiment with MARK2, 2%; in the experiment on MARK3, 9%; in the experiment on MARK4 it was 100%; in the experiment with MAST1, 0%. Further, the “%Inh” value was 0% with MEK1; 8% in the experiment with MEK2; 6% in the experiment on MEK3; 31% with MEK4; 32% with MEK5; 0% in the experiment with MEK6. For the same compound, the “%Inh” value in the experiment on MELK was 0%; in the experiment with MERTK, 17%; in the experiment on MET (setting [1]), 16%; with MINK, 12%; in the experiment on MKK7 it was 36%; in the experiment with MKNK1, 7%. The “%Inh” value with MKNK2 amounted to 26%; with MLCK it was 0%.

In the case of `COc1cccc(C2=C(Nc3cccc(Cl)c3)C(=O)NC2=O)c1` [SB-341556], the “%Inh” value turned out to be 0% in the experiment on MAPKAPK5; 0% in the experiment with MARK1; 0% in the experiment with MARK2; 17% in the experiment with MARK3; 0% in the experiment on MARK4; 0% with MAST1. Besides, the “%Inh” value in the experiment with MEK1 was 0%; in the experiment on MEK2 it was 0%; with MEK3, 15%; in the experiment on MEK4 it was 4%; in the experiment with MEK5, 38%; in the experiment on MEK6 it was 0%. The “%Inh” value in the experiment with MELK was found to be 0%; in the experiment on MERTK it was 0%; in the experiment with MET (setting [1]), 0%; in the experiment on MINK, 0%; in the experiment on MKK7, 10%; in the experiment on MKNK1, 0%. The “%Inh” value in the experiment on MKNK2 stood at 27%; in the experiment with MLCK, 0%.

Regarding `Cc1ccc(CC(=O)N2CCc3cc(-c4cn(C)c5ncnc(N)c45)ccc32)cc1` [GSK2634758], the “%Inh” value in the experiment on MAPKAPK5 stood at 0%; in the experiment with MARK1, 2%; in the experiment on MARK2 it was 0%; with MARK3, 0%; with MARK4 it was 12%; in the experiment with MAST1, 8%. Also, the “%Inh” value in the experiment on MEK1 stood at 0%; in the experiment on MEK2 it was 0%; in the experiment on MEK3, 0%; in the experiment with MEK4, 22%; in the experiment on MEK5, 99.9%; in the experiment with MEK6, 0%. The “%Inh” value with MELK worked out at 7%; with MERTK it was 27%; in the experiment with MET (setting [1]), 86%; with MINK, 6%; with MKK7, 18%; in the experiment on MKNK1, 0%. Besides, the “%Inh” value was determined as 52% in the experiment with MKNK2 and 12% in the experiment on MLCK.

With `O=C(Nc1n[nH]c2cc(-c3ccco3)ccc12)C1CC1` [SB-737447], the “%Inh” value in the experiment with MAPKAPK5 is 12%; with MARK1 it was 12%; in the experiment with MARK2, 39%; in the experiment on MARK3, 42%; in the experiment on MARK4 it was 0%; in the experiment with MAST1, 30%. In addition, the “%Inh” value with MEK1 turned out to be 0%; in the experiment on MEK2 it was 0%; in the experiment with MEK3, 30%; with MEK4, 18%; in the experiment with MEK5 it was 76%; in the experiment on MEK6 it was 0%. Moreover, the “%Inh” value in the experiment on MELK came out at 0%; in the experiment on MERTK, 0%; in the experiment on MET (setting [1]), 0%; in the experiment with MINK, 63%; in the experiment on MKK7, 0%; with MKNK1, 0%. Further, the “%Inh” value with MKNK2 is 39%; in the experiment with MLCK, 78%.

Turning to `C[C@@H](Oc1cc(-n2cnc3cc(-c4ccncc4)ccc32)sc1C(N)=O)c1ccccc1Cl` [GSK479719], the “%Inh” value is 0% in the experiment with MAPKAPK5; 0% in the experiment on MARK1; 100% in the experiment with MARK2; 1% in the experiment with MARK3; 12% with MARK4; 0% in the experiment with MAST1. The “%Inh” value is recorded as 0% with MEK1; 0% with MEK2; 0% in the experiment on MEK3; 37% in the experiment on MEK4; 21% in the experiment on MEK5; 0% in the experiment on MEK6. The “%Inh” value is 0% in the experiment on MELK; 86% in the experiment with MERTK; 52% in the experiment on MET (setting [1]); 0% in the experiment on MINK; 0% in the experiment on MKK7; 0% in the experiment with MKNK1. Also, the “%Inh” value in the experiment with MKNK2 stood at 28%; in the experiment on MLCK, 0%.

`Cc1ccn2nc(-c3ccc(F)cc3)c(-c3ccncc3)c2c1.Cl` [GW457859]: the “%Inh” value came out at 0% with MAPKAPK5; 0% with MARK1; 0% with MARK2; 0% in the experiment on MARK3; 0% in the experiment with MARK4; 64% in the experiment on MAST1. The “%Inh” value with MEK1 amounted to 0%; in the experiment with MEK2 it was 48%; in the experiment with MEK3, 0%; in the experiment on MEK4, 0%; in the experiment with MEK5, 7%; with MEK6 it was 2%. Also, the “%Inh” value in the experiment with MELK worked out at 7%; with MERTK, 24%; in the experiment on MET (setting [1]) it was 0%; with MINK, 67%; with MKK7 it was 0%; in the experiment with MKNK1, 6%. Also, the “%Inh” value in the experiment with MKNK2 stood at 0%; in the experiment on MLCK, 2%.

With `O=C1NCCc2[nH]c(-c3ccncc3)cc21`, the “%Inh” value in the experiment on MAPKAPK5 was 46%; with MARK1, 22%; with MARK2, 12%; in the experiment on MARK3, 25%; with MARK4, 11%; with MAST1, 59%. Also, the “%Inh” value with MEK1 is reported as 8%; with MEK2, 26%; in the experiment with MEK4, 0%; in the experiment with MEK5, 35%; with MEK6, 25%; in the experiment with MELK it was 21%. Also, the “%Inh” value in the experiment on MERTK came to 0%; in the experiment with MET (1 µM), 33%; with MINK, 55%; in the experiment with MKK7, 0%; in the experiment with MKNK1 it was 13%; with MKNK2, 23%. In the experiment with MLCK, the “%Inh” value worked out at 58%.

Turning to `COC(=O)Nc1nc2cc(Oc3ccc(NC(=O)Nc4cc(C(F)(F)F)ccc4Cl)cc3)ccc2[nH]1.Cl` [GW697465], the “%Inh” value was 0% in the experiment on MAPKAPK5; 0% with MARK1; 0% in the experiment with MARK2; 0% in the experiment on MARK3; 0% with MARK4; 14% with MAST1. In addition, the “%Inh” value in the experiment with MEK1 stood at 25%; with MEK2 it was 0%; in the experiment with MEK3, 0%; in the experiment on MEK4, 4%; in the experiment on MEK5, 78%; in the experiment on MEK6, 0%. In addition, the “%Inh” value in the experiment on MELK is 0%; in the experiment on MERTK, 96.3%; in the experiment on MET (setting [1]), 84%; in the experiment with MINK, 0%; in the experiment with MKK7 it was 0%; in the experiment on MKNK1 it was 51%. The “%Inh” value was 92.8% in the experiment with MKNK2 and 0% in the experiment on MLCK.
